The whole screen tested about 94,000 compounds, of which about 2,100 (2.2%) were called active. Rule as the data show it: active = activity change below about -80%; inconclusive = no clear call, values can overlap the other calls; inactive = above that. Only a selection was taken, and actives are over-represented in it overall.
Experiment: Dd2 malaria parasite growth inhibition – SYBR Green fluorescence, single dose replicates, primary screen (AID 1159554)
Conditions: P. falciparum Dd2 growth, 72 h, at 10 µM, active compounds read low

| Compound | activity change |
| --- | --- |
| CCCNC(=O)N1CC2(CN(C(=O)C3CCCCC3)C2)c2c([nH]c3cc(OC)ccc23)[C@@H]1CO | -5.82% (inactive) |
| CO[C@@H]1CN(C)C(=O)c2cc(NC(=O)Nc3ccc(F)cc3)ccc2OC[C@@H](C)NC[C@@H]1C | 13.3% (inactive) |
| C[C@H]1CN([C@@H](C)CO)C(=O)c2c(c3ccccc3n2C)-c2ccccc2CO[C@@H]1CN(C)Cc1ccc2c(c1)OCCN2C | -31.4% (inactive) |
| Cc1ccc(S(=O)(=O)Nc2ccc3c(c2)C(=O)N([C@H](C)CO)C[C@@H](C)[C@@H](CN(C)C)OCCCC[C@@H](C)O3)cc1 | -28.5% (inactive) |
| C[C@H](CO)N1C[C@H](C)[C@@H](CN(C)S(=O)(=O)c2ccc([N+](=O)[O-])cc2)OCc2ccccc2-c2c(n(C)c3ccccc23)C1=O | -84.4% (active) |
| C[C@H](O)C#Cc1cnc2c(c1)C(=O)N([C@H](C)CO)C[C@H](C)[C@H](CN(C)C(=O)c1ccc(F)cc1)O2 | 8.85% (inactive) |
| C[C@@H]1CCCCO[C@H](CN(C)CC2CCCCC2)[C@H](C)CN([C@H](C)CO)C(=O)c2cc(NC(=O)Nc3ccc(F)cc3)ccc2O1 | -79.8% (inactive) |
| C[C@H](CO)N1C[C@H](C)[C@@H](CN(C)S(C)(=O)=O)Oc2c(NC(=O)c3ccc(-c4nccs4)cc3)cccc2C1=O | -4.15% (inactive) |
| COc1cccc(-c2cn(CC[C@@H]3CC[C@@H](NC(C)=O)[C@@H](CO)O3)nn2)c1 | -3.98% (inactive) |
| Cc1ccc(S(=O)(=O)N(C)C[C@H]2OCCCC[C@H](C)Oc3ccc(NS(=O)(=O)c4c(C)noc4C)cc3C(=O)N([C@H](C)CO)C[C@@H]2C)cc1 | -35.7% (inactive) |
| CO[C@@H]1CN(C)C(=O)c2cc(NC(=O)C3CCOCC3)ccc2OC[C@H](C)N(Cc2cccnc2)C[C@@H]1C | 14.9% (inactive) |
| CCC(=O)N1CCC2(CC1)CN(Cc1cccc(OC)c1)[C@@H](CO)c1[nH]c3cc(OC)ccc3c12 | -89.5% (active) |
| Cc1noc(C)c1NC(=O)N(C)C[C@@H]1Oc2cc(Br)ccc2S(=O)(=O)N([C@@H](C)CO)C[C@H]1C | 12.9% (inactive) |
| O=C(C[C@@H]1CC[C@@H](NS(=O)(=O)c2ccc(F)cc2)[C@@H](CO)O1)NCCc1ccncc1 | 23.4% (inactive) |
| CN(C)CC(=O)Nc1ccc2c(c1)[C@@H]1C[C@H](CC(=O)NCc3ccc(-c4ccccc4)cc3)O[C@@H](CO)[C@@H]1O2 | -1.93% (inactive) |
| CCS(=O)(=O)N1CC2(CN(Cc3cc(F)ccc3F)[C@@H](CO)c3c2c2ccc(OC)cc2n3C)C1 | -72.9% (inactive) |
| COc1ccc2c3c([nH]c2c1)[C@H](CO)N(Cc1nccs1)CC31CCN(C(=O)C2CCC2)CC1 | -50% (inactive) |
| Cc1nc(N2[C@H](CO)[C@H](c3ccccc3)[C@H]2CNCC2CCC2)sc1C | -89.7% (active) |
| Cc1noc(C)c1S(=O)(=O)Nc1ccc2c(c1)C(=O)N([C@@H](C)CO)C[C@@H](C)[C@H](CN(C)S(=O)(=O)c1ccc(Cl)cc1)OCCCC[C@H](C)O2 | -80.6% (active) |
| CO[C@H]1CN(C)C(=O)c2cc(NC(=O)c3ccc4c(c3)OCO4)ccc2OC[C@@H](C)N(CCC(F)(F)F)C[C@H]1C | -12.7% (inactive) |
| C[C@@H]1CCCCO[C@@H](CN(C)Cc2ccc(Cl)c(Cl)c2)[C@H](C)CN([C@H](C)CO)C(=O)c2cc(NC(=O)Nc3ccc(F)cc3)ccc2O1 | -83% (active) |
| COCCNC(=O)C[C@@H]1C[C@@H]2c3cc(NS(=O)(=O)c4ccccc4)ccc3O[C@@H]2[C@H](CO)O1 | 18.7% (inactive) |
| CCNC(=O)[C@H]1[C@H](CO)[C@H]2Cn3c(ccc(C4=CCCC4)c3=O)[C@@H]1N2S(=O)(=O)c1cn(C)cn1 | 21.7% (inactive) |

| Compound | activity change |
| --- | --- |
| CCS(=O)(=O)N1[C@H](CO)[C@@H](c2ccccc2)C12CN(C(=O)C1CCC1)C2 | 35.7% (inactive) |
| O=C(C1CCCC1)N1[C@H](CO)[C@@H](c2ccccc2)C12CN(CCC(F)(F)F)C2 | -46.4% (inactive) |
| Cc1ccc(S(=O)(=O)Nc2ccc3c(c2)C(=O)N([C@@H](C)CO)C[C@@H](C)[C@H](CN(C)Cc2ccc(Cl)c(Cl)c2)OCCCC[C@@H](C)O3)cc1 | -43.2% (inactive) |
| CO[C@@H]1CN(C)C(=O)c2ccc(NC(=O)Nc3cc(Cl)cc(Cl)c3)cc2OC[C@H](C)NC[C@H]1C | -84.1% (active) |
| COC(=O)N(C)C[C@H]1OCc2ccccc2-c2ccccc2C(=O)N([C@@H](C)CO)C[C@H]1C | 23.3% (inactive) |
| C[C@H](CO)N1C[C@H](C)[C@@H](CN(C)C(=O)C2CC2)Oc2cc(C#CC3CC3)ccc2S1(=O)=O | -9.49% (inactive) |
| O=C(C[C@@H]1CC[C@H]2[C@@H](COC[C@@H](O)CN2CC2CC2)O1)NCc1ccc(Cl)cc1 | -0.915% (inactive) |
| COCC(=O)N1CCC2(CC1)CN(Cc1ccccc1Cl)[C@H](CO)c1c2c2ccc(OC)cc2n1C | -60.4% (inactive) |
| CC(=O)N(C)C[C@@H]1Oc2cc(C#Cc3ccccc3F)ccc2S(=O)(=O)N([C@@H](C)CO)C[C@@H]1C | -36.8% (inactive) |
| CNC[C@@H]1Oc2cc(C#Cc3ccc(F)cc3)ccc2S(=O)(=O)N([C@@H](C)CO)C[C@H]1C | -62.7% (inactive) |
| C[C@@H](NC(=O)C[C@H]1CC[C@H]2[C@@H](COC[C@@H](O)CN2C(=O)Nc2ccccc2)O1)c1ccccc1 | 8.13% (inactive) |
| C[C@@H]1CN([C@@H](C)CO)C(=O)c2cc(NC(=O)CCCN(C)C)ccc2O[C@@H](C)CCCCO[C@H]1CN(C)C(=O)Nc1cccc2ccccc12 | -85.2% (active) |
| COc1cccc(C#Cc2ccc3c(c2)[C@H]2[C@H](CCN2C(=O)CC2CC2)[C@H](CO)N3)c1 | -67.1% (inactive) |
| Cc1nc(N2[C@H](CO)[C@H](c3ccccc3)[C@H]2CNCC2CCCCC2)sc1C | -96.4% (active) |
| COc1ccccc1NC(=O)N1C[C@H]2[C@@H](c3ccccc31)[C@@H](CO)N2C(=O)C1CCCC1 | -11.4% (inactive) |
| COc1ccc(-c2ccc([C@@H]3[C@@H](C#N)N(C(=O)C4CCCCC4)[C@H]3CO)cc2)cc1 | -30.1% (inactive) |
| CC(C)NC(=O)N[C@H]1C=C[C@H](CC(=O)NCCN2CCCC2)O[C@@H]1CO | 9.57% (inactive) |
| CC(C)C#Cc1ccc2c(c1)O[C@@H](CN(C)C(=O)C1CC1)[C@H](C)CN([C@H](C)CO)S2(=O)=O | -27.6% (inactive) |
| C[C@@H]1CN([C@@H](C)CO)S(=O)(=O)c2ccc(/C=C/c3ccccc3)cc2O[C@H]1CN(C)Cc1cccnc1 | -90.5% (active) |
| O=C(C[C@@H]1CC[C@@H]2[C@H](COC[C@@H](O)CN2Cc2cc(F)cc(F)c2)O1)NCc1cccc(F)c1 | -16.3% (inactive) |
| CNC[C@H]1Oc2cc(C#Cc3ccccc3)ccc2S(=O)(=O)N([C@@H](C)CO)C[C@@H]1C | -85% (active) |
| COc1cccc(NC(=O)C[C@H]2CC[C@@H]3[C@@H](COc4ccc(NC(=O)C5CCOCC5)cc4C(=O)N3C)O2)c1 | 15.2% (inactive) |

— PubChem BioAssay AID1159554 (Broad Institute, 2015)
